Test results: PubChem BioAssay
A number with no mark means an inactive call.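 How the source made its calls: active means RAM network inhibition above 8.4% in each of two replicates, 3 SD over the compound average; inconclusive means above 8.4% inhibition in only one replicate; inactive means 8.4% inhibition or less in each replicate.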

Assay: RAM signaling pathway blockade in yeast – S. cerevisiae, Pdr1DBD-CYC8 efflux-inhibited sensitized strain, primary screen (AID 1298);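 further: 0% = DMSO untreated cells without growth and 100% = 10 µM 1-NA-PP1 full growth; higher means more yeast growth rescued from 5-FOA killing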
Settings: S. cerevisiae cbk1-as DSE1-URA3 strain, 5-FOA growth OD615, 2 d; at 50 µM; stronger effect = higher value

Going from `COc1ccc2oc(C(=O)C3CC3)c(NC(=O)CCCN3C(=O)c4ccccc4C3=O)c2c1` to `Cc1cccc(OCc2nnc(SCC(=O)Nc3ccc(C)c(C)c3)o2)c1`, the RAM network inhibition falls from 3.53% to 1.73%.

First: CCOC(=O)c1sc(NC(C)=O)cc1C
Second: CCOC(=O)c1cnc2c(C#N)c(C)nn2c1-c1ccccc1
The RAM network inhibition of the first is lower: 1.02% for the first, 3.66% for the second.

First: CCNc1nc2c(c(=O)[nH]c(=O)n2C)n1CC(C)C
Second: COc1ccc(C(=O)c2cnc(C(C)C)n2C)cc1
The RAM network inhibition of the first is lower: 2.92% for the first, 4.97% for the second.

Going from `Cc1cnc(N)c2c(=O)oc3ccccc3c12` to `CCc1cccc(Nc2cc(C)nc3ncnn23)c1`, the RAM network inhibition rises from 1.88% to 6.68%.

First: CN(C)C(CNC(=O)c1cccs1)c1cccnc1 (configuration not stated)
Second: CCCCn1c(NC(=O)c2ccccc2)nc2ccccc21
The RAM network inhibition of the first is lower: 0.26% for the first, 3.88% for the second.

First: Cc1nn(Cc2ccc(Cl)c(Cl)c2)c(C)c1NC(=O)c1cc(C2CC2)on1
Second: COc1cc(OC)cc(-c2cc3nc(C)c(CCC(=O)O)c(C)n3n2)c1
The RAM network inhibition of the first is higher: 2.79% for the first, 1.56% for the second.

Going from `CC(=O)N(Cc1ccco1)C1(C(=O)NC2CCCCC2)CCCCC1` to `CN(C(=O)c1ccc(=O)[nH]c1)C1(C(=O)NC2CCCCC2)CCCCC1`, the RAM network inhibition rises from 1.51% to 1.66%.

First: CCOCCCNC(=O)c1cn(C)c2ccc(S(=O)(=O)N(C)C3CCCCC3)cc2c1=O
Second: CC(=O)Nc1ccc(S(=O)(=O)c2ccc(N)cc2)cc1N
The RAM network inhibition of the first is lower: -0.73% for the first, 3.91% for the second.

With `CCCc1ccc(Oc2c(-c3ccc(O)c(C)c3O)n[nH]c2C)cc1` the RAM network inhibition was -1.26%.
